Laboratory results taken from PubChem BioAssay (NCI).
This is part of a sample that, as a whole, favours compounds with a hit. Of some 83,000 tested, about 20% had one in any assay.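 Negative percent growth values reflect cell death: -40 means 40% of the cells present at the start died, and -100 means all died.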 A number with no mark means an inactive call. Activity calls are given as the source filed them. The calls were made as follows: active = growth percent below 10; inactive = the rest.

Key:
Experiment in all cases: NCI-60 one-dose screen, 48 h (100 = growth as untreated, 0 = no growth, -100 = all killed)
Conditions in all cases: 10 µM unless noted
HCT-15 colon = test system: HCT-15 colon
HT29 colon = test system: HT29 colon
SNB-75 CNS = test system: SNB-75 CNS
SNB-19 CNS = test system: SNB-19 CNS
U251 CNS = test system: U251 CNS
PC-3 prostate = test system: PC-3 prostate
UACC-62 melanoma = test system: UACC-62 melanoma
LOX IMVI melanoma = test system: LOX IMVI melanoma
SK-MEL-28 melanoma = test system: SK-MEL-28 melanoma
SK-MEL-5 melanoma = test system: SK-MEL-5 melanoma

Compound	growth (HCT-15 colon)	growth (HT29 colon)	growth (SNB-75 CNS)	growth (SNB-19 CNS)	growth (U251 CNS)	growth (PC-3 prostate)	growth (UACC-62 melanoma)	growth (LOX IMVI melanoma)	growth (SK-MEL-28 melanoma)	growth (SK-MEL-5 melanoma)
CSC1=Nc2c(c(C)c(-c3ccccc3)n2CCCC(=O)O)C2=NC(=O)C[C@H](C)N12	127%	94.1%	79.7%	101%	103%	97.6%	107%	94.9%	105%	–
C=C(C)[C@@H]1CC[C@]2(COC(C)=O)CC[C@]3(C)[C@H](CC[C@@H]4[C@@]5(C)CCCN(C(C)=O)C(C)(C)[C@@H]5CC[C@]43C)[C@@H]12	0.472% (active)	-7.38% (active)	108%	84.6%	6.47% (active)	65.6%	-2.48% (active)	-98% (active)	96.6%	–
CC(C)(C)n1cc(-c2ccnc(NCCNS(=O)(=O)c3ccc(O)cc3)c2)c(-c2cccc(O)c2)n1	107%	76.9%	74.4%	98.5%	82.4%	101%	101%	106%	98.9%	–
COc1ccc(C(O)c2cc3c(N)c(C(=O)Nc4cccc(Cl)c4C)sc3nc2C)cc1 (stereo unspecified)	10.8%	-7.84% (active)	-11.4% (active)	39%	11.1%	16.7%	24.6%	22%	57.7%	–
CC(C)=CCNc1ncnc2c1ncn2C1OC(CO)C(O)C1O (stereo unspecified)	-49.7% [1 mM] (active)	-5.71% [1 mM] (active)	-32.6% [1 mM] (active)	13.5% [1 mM]	35.2% [1 mM]	-25.8% [1 mM] (active)	27.5% [1 mM]	-96.7% [1 mM] (active)	79.5% [1 mM]	–
CCN1CCN(C(=O)[C@]23CC[C@@H](C)[C@H](C)[C@@H]2C2=CC[C@@H]4[C@@]5(C)C/C(=C/c6cccnc6)C(=O)C(C)(C)[C@@H]5CC[C@@]4(C)[C@]2(C)CC3)CC1	15.2%	12.1%	27.6%	45.9%	27.9%	16.7%	33.8%	14.9%	37.4%	–
CCC1S/C(=N\N=C(\C)c2cc3cc(Cl)ccc3o2)N(c2ccccc2)C1=O (stereo unspecified)	107%	111%	110%	101%	99%	84.6%	88.9%	85.4%	111%	–
c1ccc(CCNc2c3ccccc3nc3ccccc23)cc1	23.3%	22.1%	67.6%	39.5%	41.1%	35.7%	53.2%	–	67.7%	64.7%
Cc1ccc2nc(-c3ccc(C(=O)NNC(=S)Nc4ccccc4)cc3)[nH]c2c1	87.1%	92.5%	99.9%	97.8%	103%	85%	98.9%	87.1%	95.3%	–
CN(C)CCN1C(=O)c2cccc3c(/C=C/CN4C(=O)c5cccc6cccc(c56)C4=O)ccc(c23)C1=O	-75.6% (active)	94%	90.6%	18.7%	90.8%	71.7%	98.7%	30.3%	-56.5% (active)	–
Cc1cccc(N2CCC(=O)NC2=S)c1	107%	113%	92.5%	99.4%	104%	98.3%	96.4%	–	110%	101%
CC/C=C\CCC/C=C1/C(=O)C=C[C@@H]1C/C=C\CCCC(=O)OC	4.07% (active)	-1.77% (active)	82.7%	50.2%	19.7%	32.8%	-14.2% (active)	-70.8% (active)	61.3%	–
N#Cc1cccc(C2C3=C(COC3=O)N(CCO)c3cc4c(cc32)CCC4)c1 (stereo unspecified)	9.99% (active)	4.8% (active)	43.8%	23%	14.6%	22.9%	45.6%	19%	51.2%	–
COc1ccc(N2CCN(C(=O)c3sc4nc(C)c(Br)c(C)c4c3N)CC2)cc1	102%	102%	76.6%	98.9%	87.4%	81.9%	89.2%	93%	104%	–
COC(=O)c1nc(-c2ccccc2)oc1S(=O)(=O)NCC(c1ccc(Cl)cc1)N1CCOCC1 (stereo unspecified)	44.2%	40%	94.3%	89.4%	72.8%	50%	80.9%	48.7%	94.3%	–
O=c1cc(-c2ccccc2)[nH]c2ncc(-c3ccc(F)cc3)n12	37.7%	40.6%	68.3%	68.3%	56%	56.7%	36.6%	65.9%	73.4%	–
C=C1C(=O)O[C@H]2[C@H]1CC/C(COC(=O)CSCSCC(=O)OC/C1=C/CC[C@@]3(C)O[C@H]3[C@H]3OC(=O)C(=C)[C@@H]3CC1)=C\CC[C@@]1(C)O[C@@H]21	0.182% (active)	-3.63% (active)	60.4%	54%	10.8%	0.538% (active)	24.2%	-48.5% (active)	-4.58% (active)	–
CC(=O)O[C@H]1C[C@@H]2C(C)(C)C(=O)CC[C@@]2(C)c2ccc(C(C)C)cc21	105%	111%	100%	102%	97.7%	100%	101%	–	121%	103%
COc1ccc(C(=O)/C=C/c2ccc(Cl)cc2)cc1S(=O)(=O)Nc1c(N)nc(SC)[nH]c1=O	65.7%	31.3%	33.4%	8.18% (active)	-4.2% (active)	39.1%	62.3%	2.64% (active)	97.4%	–
Cc1nc2c(=O)nc3s/c(=C\c4ccco4)c(=O)n3c2nc1C	106%	100%	85.4%	96.8%	93.5%	97.6%	92.4%	90.2%	100%	–
CCCCNC(=O)c1cc([N+](=O)[O-])cc(C2CCCCC2)c1O	42.7%	69.7%	58.6%	40.3%	24.1%	27.1%	20.3%	36.2%	34.3%	–
O=c1nc(-c2ccccc2)c2cc(-c3ccc(C(F)(F)F)nc3)ccc2[nH]1	97.8%	111%	117%	101%	105%	96.2%	97.3%	–	108%	94.8%
N=C(N)c1ccc(-c2ccc(-c3cc(Cl)cc(Cl)c3)s2)nc1	-7.35% (active)	13.2%	105%	64.5%	-36.1% (active)	71.3%	95.2%	–	108%	–
O=C(O)[C@@H](Cc1ccc2ccccc2c1)NC(=O)n1c2ccccc2c2ccccc21	21.1%	4.59% (active)	–	25.4%	14.8%	26.7%	18.3%	35.9%	63.3%	3.91% (active)
C=CC(=O)Nc1ccc(Oc2nccc(Nc3nnc(-c4ccc(C)cc4)s3)n2)cc1	71.5%	103%	–	62.7%	83%	52.8%	44%	60.2%	73.9%	46%
NC(=O)c1c(NC(=O)c2cccs2)sc2c1CCC(=O)C2	16.2%	46.3%	–	40.2%	14.9%	10.5%	4.69% (active)	30.3%	50.7%	71.5%
CC1(C)CC(=O)c2c(nn(-c3ccc(Br)cc3)c2-c2cn(-c3ccccc3)nc2-c2cccnc2)C1	94.9%	98.1%	–	92.5%	91.7%	71.7%	76.7%	85.5%	113%	97.2%
Cc1c2ccncc2c(C)c2c1c1cc(CO)ccc1n2C	4.02% (active)	-21.1% (active)	–	1.5% (active)	-10.8% (active)	4.52% (active)	-54.2% (active)	-21% (active)	5.47% (active)	6.31% (active)
